Results filed as inconclusive are left out. Active and inactive are the calls of the source. Rule for the calls, unless noted: active = hit-call score of the fitted dose curve at least 0.9, where 1 is the maximum; inactive = score below 0.9.
What was measured:
[1] = biological target: Oxysterols receptor LXR-beta (Homo sapiens) (UniProt P55055); test: ATG_LXRb_TRANS: Attagene TRANS-FACTORIAL HepG2 Assay for human Liver X Receptor beta (LXRb) (AID 2282981; active = hit-call score of the fitted dose curve at least 0.9, where 1 is the maximum); conditions: HepG2 Attagene TRANS GAL4-LXRb reporter, mRNA
Summary of the method: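 Transient transfection HepG2 (multiplexed RTUs, GAL4-UAS); NR-Gal4 chimera; 24 h exposure; RNA → RT-PCR → 6-FAM primer extension → HpaI → CE; increase vs DMSO.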

[2] = biological target: Hepatocyte nuclear factor 4-alpha (Homo sapiens) (UniProt P41235); test: ATG_HNF4a_TRANS: Attagene TRANS-FACTORIAL HepG2 Assay for human Hepatocyte Nuclear Factor 4 alpha (HNF4a) (AID 2282982; active = hit-call score of the fitted dose curve at least 0.9, where 1 is the maximum); conditions: HepG2 HNF4a transactivation reporter, mRNA readout
Summary of the method: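 Readout is fluorescent reporter-transcript fragments resolved by capillary electrophoresis after RT-PCR from HepG2 cells dosed for 24 h. Cells carried transfected GAL4-UAS reporter constructs measuring exogenous NR-GAL4 chimera activity; DMSO served as baseline.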

[3] = ATG_M_06_TRANS: Attagene TRANS-FACTORIAL HepG2 Assay for M06 Transcription Factor (Internal Marker) (AID 2282983; active = hit-call score of the fitted dose curve at least 0.9, where 1 is the maximum); conditions: HepG2 Attagene TRANS M06 internal marker reporter
Summary of the method: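 Cells: HepG2, transient multi-reporter transfection. Exposure: 24 h. Detection: RT-PCR, 6-FAM labelling, HpaI digestion (2 h, 37 °C), capillary electrophoresis. Baseline: DMSO.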

[4] = ATG_M_32_TRANS: Attagene TRANS-FACTORIAL HepG2 Assay for M32 Transcription Factor (Internal Marker) (AID 2282984; active = hit-call score of the fitted dose curve at least 0.9, where 1 is the maximum;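 note: transcript level of a background control reporter unit measured by RT-PCR and capillary electrophoresis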); conditions: HepG2 Attagene TRANS M32 internal marker reporter
Summary of the method: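 Measures reporter mRNA induction in human HepG2 liver cells after 24 h chemical treatment. Transcripts from transiently transfected GAL4-UAS reporter units are amplified, fluorescently labelled and sized by capillary electrophoresis; gain of signal relative to DMSO.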

[5] = biological target: Nuclear receptor subfamily 4 group A member 2 (Homo sapiens) (UniProt P43354); test: ATG_NURR1_TRANS: Attagene TRANS-FACTORIAL HepG2 Assay for human Nuclear Receptor Related Protein 1 (NURR1) (AID 2282985; active = hit-call score of the fitted dose curve at least 0.9, where 1 is the maximum); conditions: HepG2 Attagene TRANS reporter, mRNA readout
Summary of the method: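 Transient transfection of HepG2, human liver cells, with multiple GAL4-UAS reporter transcription units. Cells dosed 24 h, RNA isolated, reverse-transcribed, PCR-amplified, FAM-labelled, HpaI-digested, sized by capillary electrophoresis. DMSO served as negative control.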

[6] = biological target: Transcriptional activator Myb (Homo sapiens) (UniProt P10242); test: ATG_Myb_CIS: Attagene CIS-FACTORIAL HepG2 Assay for human Myeloblastosis (Myb) Proto-Oncogene Transcription Factor (AID 2282986); conditions: HepG2 Attagene CIS-FACTORIAL Myb reporter transcription; actives raise or lower the signal
Summary of the method: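 Reporter mRNA is quantified by RT-PCR and capillary electrophoresis 24 h after dosing HepG2 cells transfected with cis-regulated reporter units, which track endogenous transcription factor activity. Gain and loss of signal are fitted versus DMSO baseline.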

[7] = biological target: Nuclear respiratory factor 1 (Homo sapiens) (UniProt Q16656); test: ATG_NRF1_CIS: Attagene CIS-FACTORIAL HepG2 Assay for human Nuclear Respiratory Factor 1 (NRF1) Orphan Gene (AID 2282987); conditions: HepG2 NRF1 cis-element reporter, Attagene multiplex; actives raise or lower the signal
Summary of the method: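 Endogenous NRF1-driven reporter transcription in transfected HepG2 cells after 24 h treatment. Readout: RT-PCR products, 6-FAM labelled and resolved by capillary electrophoresis; changes fitted both directions relative to DMSO.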

[8] = ATG_NFI_CIS: Attagene CIS-FACTORIAL HepG2 Assay for human Nuclear Factor I (NFI) (AID 2282989); conditions: HepG2 cis-regulatory reporter, NFI response element transcription; actives raise or lower the signal
Summary of the method: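 Endogenous TF activity in HepG2 cells transiently transfected with cis-element-driven multiplexed reporter units, read 24 h after dosing. Reporter mRNA quantified by RT-PCR, 6-FAM labelling, HpaI digestion and capillary electrophoresis; bidirectional fit versus DMSO.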

[9] = biological target: Myc proto-oncogene protein (Homo sapiens) (UniProt P01106); test: ATG_Myc_CIS: Attagene CIS-FACTORIAL HepG2 Assay for human Myelocytomatosis (Myc) Proto-Oncogene Transcription Factor (AID 2282990); conditions: HepG2, Attagene cis-reporter transcription factor activity; actives raise or lower the signal
Summary of the method: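 HepG2, transient MRTU transfection (cis promoters, endogenous TFs); 24 h dosing; TriZol RNA → oligo(dT) RT → PCR → 6-FAM primer extension → HpaI cut → CE. Bidirectional fit vs DMSO.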

[10] = ATG_Oct_MLP_CIS: Attagene CIS-FACTORIAL HepG2 Assay for human Octamer-Binding Transcription Factor (Oct) (AID 2282993); conditions: HepG2 Attagene cis-factorial Oct reporter, mRNA; actives raise or lower the signal
Summary of the method: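 HepG2 cells transiently transfected with cis-element-driven reporter transcription units (endogenous TF activity); 24 h compound exposure. Reporter mRNA quantified by RT-PCR, 6-FAM labelling, HpaI digestion and capillary electrophoresis; bidirectional fit versus DMSO baseline.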

[11] = biological target: Cellular tumor antigen p53 (Homo sapiens) (UniProt P04637); test: ATG_p53_CIS: Attagene CIS-FACTORIAL HepG2 Assay for human p53 Transcription Factor (AID 2282994); conditions: HepG2 p53 cis-element reporter, Attagene mRNA; actives raise or lower the signal
Summary of the method: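 HepG2, transient MRTU transfection (cis promoter elements, endogenous TFs); 24 h dosing; RNA isolation, RT-PCR, 6-FAM primer extension, HpaI digest, CE fluorescence; bidirectional fit vs DMSO.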

[12] = ATG_NRF2_ARE_CIS: Attagene CIS-FACTORIAL HepG2 Assay for human Nuclear Factor Erythroid 2 Related Factor 2 (NFR2) response to Antioxidant Response Elements (ARE) (AID 2282992); conditions: HepG2 Attagene ARE/NRF2 reporter, transcription factor activity; actives raise or lower the signal;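 for AC50: reporter mRNA level measured by RT-PCR and capillary electrophoresis fluorescence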
Summary of the method: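 Transient MRTU transfection of HepG2; 24 h compound exposure; TriZol RNA, RT with oligo(dT), PCR, 6-FAM primer extension, HpaI cut, CE. Bidirectional fit vs DMSO.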

[13] = ATG_NF_kB_CIS: Attagene CIS-FACTORIAL HepG2 Assay for human Nuclear Factor Kappa B (NF-kB) (AID 2282991); conditions: HepG2 Attagene cis-factorial NF-kB reporter mRNA; actives raise or lower the signal
Summary of the method: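 Readout is reporter transcript level, gain or loss versus DMSO, measured 24 h post-dose via RT-PCR, fluorescent labelling and capillary electrophoresis. Human HepG2 liver cells carried transiently transfected CIS reporter constructs reflecting endogenous factors.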

[14] = biological target: Oxysterols receptor LXR-alpha (Homo sapiens) (UniProt Q13133); test: ATG_LXRa_TRANS: Attagene TRANS-FACTORIAL HepG2 Assay for human Liver X Receptor alpha (LXRa) (AID 2282980; active = hit-call score of the fitted dose curve at least 0.9, where 1 is the maximum); conditions: HepG2 Attagene TRANS reporter, LXRa transactivation
Summary of the method: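 Chemical-induced reporter mRNA measured by RT-PCR with fluorescent labelling and capillary electrophoresis after 24 h dosing of transiently transfected HepG2 cells expressing exogenous NR-Gal4 chimeras; increases scored against DMSO baseline.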

Sequence of Myc proto-oncogene protein (Homo sapiens) (P01106 whole entry, looked up): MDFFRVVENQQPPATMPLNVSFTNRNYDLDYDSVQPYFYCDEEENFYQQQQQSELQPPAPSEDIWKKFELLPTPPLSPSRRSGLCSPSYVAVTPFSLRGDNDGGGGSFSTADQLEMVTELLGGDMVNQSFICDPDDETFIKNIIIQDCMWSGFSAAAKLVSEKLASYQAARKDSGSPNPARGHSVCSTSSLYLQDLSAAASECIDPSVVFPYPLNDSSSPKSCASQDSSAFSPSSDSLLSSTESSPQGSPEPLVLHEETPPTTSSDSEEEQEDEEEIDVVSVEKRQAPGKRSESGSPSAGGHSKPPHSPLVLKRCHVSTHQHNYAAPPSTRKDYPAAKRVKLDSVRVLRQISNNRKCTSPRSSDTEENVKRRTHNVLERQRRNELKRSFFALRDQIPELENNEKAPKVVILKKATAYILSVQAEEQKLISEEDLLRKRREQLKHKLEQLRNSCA
Sequence of Hepatocyte nuclear factor 4-alpha (Homo sapiens) (P41235 whole entry, looked up, the tested form may be a part): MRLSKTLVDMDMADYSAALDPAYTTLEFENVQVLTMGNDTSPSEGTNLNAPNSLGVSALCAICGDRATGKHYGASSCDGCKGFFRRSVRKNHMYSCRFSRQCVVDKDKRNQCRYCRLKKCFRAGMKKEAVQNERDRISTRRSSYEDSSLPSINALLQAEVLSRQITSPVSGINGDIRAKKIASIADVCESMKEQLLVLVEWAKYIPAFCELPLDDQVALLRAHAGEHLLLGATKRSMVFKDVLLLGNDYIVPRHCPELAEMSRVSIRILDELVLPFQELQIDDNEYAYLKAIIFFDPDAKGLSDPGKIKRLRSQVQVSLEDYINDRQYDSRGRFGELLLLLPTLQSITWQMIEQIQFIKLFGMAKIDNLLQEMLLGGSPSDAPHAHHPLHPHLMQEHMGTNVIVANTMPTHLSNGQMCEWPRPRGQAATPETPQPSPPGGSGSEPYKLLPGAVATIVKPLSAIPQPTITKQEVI
Sequence of Nuclear respiratory factor 1 (Homo sapiens) (Q16656 whole entry, looked up): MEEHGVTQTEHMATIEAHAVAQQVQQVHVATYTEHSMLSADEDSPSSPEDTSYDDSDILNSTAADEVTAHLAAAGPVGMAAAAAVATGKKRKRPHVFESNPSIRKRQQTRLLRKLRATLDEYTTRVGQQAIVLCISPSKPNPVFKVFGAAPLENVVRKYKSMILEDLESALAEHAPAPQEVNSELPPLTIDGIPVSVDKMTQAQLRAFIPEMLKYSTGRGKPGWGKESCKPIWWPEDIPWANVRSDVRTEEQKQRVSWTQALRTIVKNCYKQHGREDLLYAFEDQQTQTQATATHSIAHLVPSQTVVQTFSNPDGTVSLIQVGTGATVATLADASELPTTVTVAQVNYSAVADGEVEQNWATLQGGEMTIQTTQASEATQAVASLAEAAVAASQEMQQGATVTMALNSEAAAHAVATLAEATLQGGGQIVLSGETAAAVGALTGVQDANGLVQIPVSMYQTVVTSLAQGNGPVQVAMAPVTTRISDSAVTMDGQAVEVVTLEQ
Sequence of Oxysterols receptor LXR-beta (Homo sapiens) (P55055 whole entry, looked up, the tested form may be a part): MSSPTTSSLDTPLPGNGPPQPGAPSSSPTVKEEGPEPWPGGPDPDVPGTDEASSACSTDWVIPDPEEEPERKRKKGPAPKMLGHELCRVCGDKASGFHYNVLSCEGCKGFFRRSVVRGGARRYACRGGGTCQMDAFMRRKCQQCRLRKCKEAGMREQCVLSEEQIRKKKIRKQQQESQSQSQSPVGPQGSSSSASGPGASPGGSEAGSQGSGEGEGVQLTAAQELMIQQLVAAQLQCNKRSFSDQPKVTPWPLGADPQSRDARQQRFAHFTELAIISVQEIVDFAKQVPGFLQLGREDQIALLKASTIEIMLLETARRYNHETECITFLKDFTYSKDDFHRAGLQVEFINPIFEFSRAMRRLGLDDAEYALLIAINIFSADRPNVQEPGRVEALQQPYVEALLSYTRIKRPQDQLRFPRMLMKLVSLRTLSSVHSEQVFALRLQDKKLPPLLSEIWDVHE
Sequence of Transcriptional activator Myb (Homo sapiens) (P10242 whole entry, looked up): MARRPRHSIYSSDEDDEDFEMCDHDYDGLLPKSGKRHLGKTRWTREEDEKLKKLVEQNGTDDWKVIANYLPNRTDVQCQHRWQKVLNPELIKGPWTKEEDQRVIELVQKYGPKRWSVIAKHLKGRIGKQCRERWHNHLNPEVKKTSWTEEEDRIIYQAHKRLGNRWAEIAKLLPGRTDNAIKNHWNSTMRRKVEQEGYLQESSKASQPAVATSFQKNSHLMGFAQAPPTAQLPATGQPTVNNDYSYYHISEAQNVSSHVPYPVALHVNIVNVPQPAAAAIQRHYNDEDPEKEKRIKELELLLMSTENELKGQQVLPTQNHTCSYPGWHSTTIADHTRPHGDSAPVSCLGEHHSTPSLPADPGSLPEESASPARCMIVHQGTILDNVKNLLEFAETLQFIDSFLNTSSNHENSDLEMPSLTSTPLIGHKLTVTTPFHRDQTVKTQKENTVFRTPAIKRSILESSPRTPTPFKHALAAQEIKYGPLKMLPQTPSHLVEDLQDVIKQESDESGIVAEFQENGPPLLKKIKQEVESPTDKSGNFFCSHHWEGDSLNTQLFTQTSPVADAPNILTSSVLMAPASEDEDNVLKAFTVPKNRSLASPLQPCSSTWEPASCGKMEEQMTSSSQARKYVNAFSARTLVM
Sequence of Cellular tumor antigen p53 (Homo sapiens) (P04637 whole entry, looked up): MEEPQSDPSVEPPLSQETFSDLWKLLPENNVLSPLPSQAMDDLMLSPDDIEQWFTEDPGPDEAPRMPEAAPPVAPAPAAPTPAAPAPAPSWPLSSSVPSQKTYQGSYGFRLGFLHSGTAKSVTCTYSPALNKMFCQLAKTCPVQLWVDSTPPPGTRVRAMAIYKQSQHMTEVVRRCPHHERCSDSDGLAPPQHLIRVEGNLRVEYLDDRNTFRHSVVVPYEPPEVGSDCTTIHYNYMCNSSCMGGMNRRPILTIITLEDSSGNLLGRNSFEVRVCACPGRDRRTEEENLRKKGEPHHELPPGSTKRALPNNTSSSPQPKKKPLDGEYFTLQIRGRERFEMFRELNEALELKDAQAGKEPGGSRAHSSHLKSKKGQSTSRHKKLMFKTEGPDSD
Sequence of Nuclear receptor subfamily 4 group A member 2 (Homo sapiens) (P43354 whole entry, looked up, the tested form may be a part): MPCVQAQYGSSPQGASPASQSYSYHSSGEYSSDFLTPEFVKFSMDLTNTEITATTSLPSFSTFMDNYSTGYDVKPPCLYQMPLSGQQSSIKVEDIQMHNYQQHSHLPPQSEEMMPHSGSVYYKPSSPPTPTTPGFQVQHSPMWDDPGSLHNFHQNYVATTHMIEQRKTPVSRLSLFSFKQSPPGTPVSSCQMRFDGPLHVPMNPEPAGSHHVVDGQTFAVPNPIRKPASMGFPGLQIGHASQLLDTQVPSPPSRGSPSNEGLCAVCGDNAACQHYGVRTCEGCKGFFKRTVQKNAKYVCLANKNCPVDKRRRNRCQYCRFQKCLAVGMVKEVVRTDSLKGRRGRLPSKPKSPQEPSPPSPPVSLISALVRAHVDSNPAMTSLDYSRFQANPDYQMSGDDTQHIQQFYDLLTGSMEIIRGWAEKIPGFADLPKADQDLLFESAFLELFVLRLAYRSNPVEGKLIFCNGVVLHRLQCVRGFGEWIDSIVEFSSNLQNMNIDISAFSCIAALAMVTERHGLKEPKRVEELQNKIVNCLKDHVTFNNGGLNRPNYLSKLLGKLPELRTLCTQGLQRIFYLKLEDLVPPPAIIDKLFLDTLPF
Sequence of Oxysterols receptor LXR-alpha (Homo sapiens) (Q13133 whole entry, looked up, the tested form may be a part): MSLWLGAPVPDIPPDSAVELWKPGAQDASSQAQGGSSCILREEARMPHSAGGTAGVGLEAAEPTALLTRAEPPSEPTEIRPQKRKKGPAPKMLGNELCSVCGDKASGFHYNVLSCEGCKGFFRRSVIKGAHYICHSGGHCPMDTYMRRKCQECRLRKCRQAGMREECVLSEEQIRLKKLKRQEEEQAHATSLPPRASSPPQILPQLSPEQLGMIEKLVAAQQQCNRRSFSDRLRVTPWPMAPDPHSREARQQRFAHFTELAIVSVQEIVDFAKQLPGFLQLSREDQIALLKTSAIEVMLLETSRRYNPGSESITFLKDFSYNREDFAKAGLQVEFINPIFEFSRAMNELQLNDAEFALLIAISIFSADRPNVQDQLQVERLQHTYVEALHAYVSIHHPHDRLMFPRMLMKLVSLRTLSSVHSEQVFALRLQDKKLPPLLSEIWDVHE

In the case of `CCN(CC#N)c1cccc(C)c1`, the outcome [1] is reported as “inactive”, the outcome [2] is reported as “inactive” and the outcome [3] is reported as “inactive”. For the same compound, the outcome [4] was “inactive”, the outcome [5] was “inactive” and the outcome [6] was “inactive”. The outcome [7] was “inactive”, the outcome [8] was “inactive” and the outcome [9] was “inactive”. The outcome [10] was “inactive” and the outcome [11] was “inactive”.
With `CC(C)(C)C(=O)CCc1ccc(Cl)cc1` the outcome [1] was “inactive”, the outcome [3] was “inactive” and the outcome [4] was “inactive”. For the same compound, the outcome [5] was “inactive”, the outcome [6] was “inactive” and the outcome [7] was “inactive”. For the same compound, the outcome [8] was “inactive”, the outcome [9] was “inactive” and the outcome [12] was “inactive”. The outcome [10] was “inactive”.
For `Cc1cccc(C(=O)O)c1`, the outcome [1] was “inactive”, the outcome [3] was “inactive” and the outcome [4] was “inactive”. The outcome [6] was “inactive”, the outcome [7] was “inactive” and the outcome [8] was “inactive”. For the same compound, the outcome [9] was “inactive”, the outcome [13] was “inactive” and the outcome [12] was “inactive”. The outcome [10] was “inactive” and the outcome [11] was “inactive”.
In the case of `CC/C=C\CCOC(=O)CCCCC`, the outcome [14] is reported as “inactive”, the outcome [6] is reported as “inactive” and the outcome [7] is reported as “inactive”. The outcome [8] was “inactive”, the outcome [9] was “inactive” and the outcome [13] was “inactive”. The outcome [10] was “inactive” and the outcome [11] was “inactive”.
For `C=CC(=O)OCCOC(=O)C=C`, the outcome [1] was “inactive”, the outcome [2] was “inactive” and the outcome [3] was “inactive”. For the same compound, the outcome [4] was “inactive”, the outcome [6] was “inactive” and the outcome [7] was “inactive”. The outcome [8] was “inactive”, the outcome [9] was “inactive” and the AC50 [10] was 26.3 µM (active). The AC50 [11] was 48 µM (active).
With `CCCCCCCC(C)=O` the outcome [1] was “inactive”, the outcome [2] was “inactive” and the outcome [3] was “inactive”. For the same compound, the outcome [4] was “inactive”, the outcome [6] was “inactive” and the outcome [7] was “inactive”. For the same compound, the outcome [8] was “inactive”, the outcome [9] was “inactive” and the outcome [13] was “inactive”. For the same compound, the outcome [12] was “inactive”, the outcome [10] was “inactive” and the outcome [11] was “inactive”.
With `O=C1CCCC(=O)O1` the outcome [1] was “inactive”, the outcome [2] was “inactive” and the outcome [3] was “inactive”. For the same compound, the outcome [4] was “inactive”, the outcome [8] was “inactive” and the outcome [9] was “inactive”. For the same compound, the outcome [13] was “inactive”, the outcome [12] was “inactive” and the outcome [10] was “inactive”. For the same compound, the outcome [11] was “inactive”.
With `O=S(=O)(O)CC(O)CCl` (stereo not drawn) the outcome [1] was “inactive”, the outcome [2] was “inactive” and the outcome [3] was “inactive”. For the same compound, the outcome [4] was “inactive”, the outcome [6] was “inactive” and the outcome [7] was “inactive”. The outcome [8] was “inactive”, the outcome [9] was “inactive” and the AC50 [12] was 30 µM (active). For the same compound, the outcome [10] was “inactive” and the outcome [11] was “inactive”.
With `CC(C)=CCC[C@H](C)CCO` the outcome [1] was “inactive”, the outcome [2] was “inactive” and the outcome [3] was “inactive”. The outcome [5] was “inactive”, the outcome [6] was “inactive” and the outcome [7] was “inactive”. The outcome [9] was “inactive”, the outcome [13] was “inactive” and the outcome [10] was “inactive”. For the same compound, the outcome [11] was “inactive”.
With `Cc1cc(C)c(C)c(C)c1` the outcome [1] was “inactive”, the outcome [2] was “inactive” and the outcome [3] was “inactive”. For the same compound, the outcome [4] was “inactive”, the outcome [5] was “inactive” and the outcome [6] was “inactive”. The outcome [7] was “inactive”, the outcome [8] was “inactive” and the outcome [9] was “inactive”. The outcome [12] was “inactive”, the outcome [10] was “inactive” and the outcome [11] was “inactive”.
With `[Cl][Nd]([Cl])[Cl]` the outcome [1] was “inactive”, the outcome [2] was “inactive” and the outcome [4] was “inactive”. For the same compound, the outcome [5] was “inactive”, the outcome [6] was “inactive” and the outcome [7] was “inactive”. The outcome [8] was “inactive”, the outcome [13] was “inactive” and the outcome [12] was “inactive”. For the same compound, the outcome [10] was “inactive”.
In the case of `CCC(C)C=O` (stereo not drawn), the outcome [14] is reported as “inactive”, the outcome [5] is reported as “inactive” and the outcome [6] is reported as “inactive”. The outcome [7] was “inactive”, the outcome [8] was “inactive” and the outcome [9] was “inactive”. The outcome [13] was “inactive”, the outcome [12] was “inactive” and the outcome [10] was “inactive”. For the same compound, the outcome [11] was “inactive”.
With `COC(=O)/C=C/C(C)=C\C=C\C(C)=C\C=C\C=C(C)\C=C\C=C(C)\C=C\C(=O)O` the outcome [1] was “inactive”, the outcome [2] was “inactive” and the outcome [4] was “inactive”. For the same compound, the outcome [5] was “inactive”, the outcome [6] was “inactive” and the outcome [8] was “inactive”. The outcome [9] was “inactive”, the outcome [13] was “inactive” and the AC50 [12] was 67.9 µM (active). The outcome [10] was “inactive”.
With `c1ccc(CNCc2ccccc2)cc1` the outcome [1] was “inactive”, the outcome [3] was “inactive” and the outcome [6] was “inactive”. For the same compound, the outcome [7] was “inactive”, the outcome [8] was “inactive” and the outcome [9] was “inactive”. The outcome [12] was “inactive”, the outcome [10] was “inactive” and the outcome [11] was “inactive”.
In the case of `ON(Cc1ccccc1)Cc1ccccc1`, the outcome [1] is reported as “inactive”, the outcome [4] is reported as “inactive” and the outcome [6] is reported as “inactive”. For the same compound, the outcome [7] was “inactive”, the outcome [8] was “inactive” and the outcome [9] was “inactive”. For the same compound, the outcome [13] was “inactive”, the outcome [12] was “inactive” and the outcome [11] was “inactive”.

Source: PubChem BioAssay (EPA / NIEHS)
